# Reference: PubChem BioAssay (NCI)
# This is part of a sample that, as a whole, favours compounds with a hit. Of some 83,000 tested, about 20% had one in any assay.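 Cells were grown in 96-well plates and exposed to the test compound at a single concentration for 48 hours; results are reported as percent growth, with values below 10 considered active.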 Activity calls are given as the source filed them.
# Test system: MDA-MB-468 breast
# Assay: NCI-60 one-dose screen, 48 h (100 = growth as untreated, 0 = no growth, -100 = all killed)
# Conditions: 10 µM unless noted
row,Structure (SMILES),growth
1,COc1ccc(-n2c(N)c(-c3nc4ccccc4[nH]3)cc(C#N)c2=O)cc1,93.1% (inactive)
2,COc1ccc(C(=O)/C=C/Nc2cc(-c3ccccc3)nn2-c2ccccc2)cc1,70.4% (inactive)
3,COC(=O)c1cccc(NC2=C(Cl)C(=O)C(C)=C(C)C2=O)c1,-62% (active)
4,CC(C)(C)n1cc(-c2ccnc(NCCCNS(=O)(=O)c3ccc(Br)cc3)c2)c(-c2cccc(O)c2)n1,3.51% (active)
5,C=C(C)[C@@H]1CC[C@]2(C(=O)O)CC[C@]3(C)[C@H](CC[C@@H]4[C@@]5(C)CCC(N)C(C)(C)[C@@H]5CC[C@]43C)[C@@H]12 (some centres undefined),-23.2% (active)
6,O=C(CSc1oc(-c2ccccc2)nc1S(=O)(=O)c1ccccc1)Nc1ccc(F)cc1,50.1% (inactive)
7,CC1CCc2c(sc3nc(SCC(=O)N/N=C/c4cccc(O)c4O)n(-c4ccccc4)c(=O)c23)C1 (centres undefined),77.7% (inactive)
8,NCCOc1ccccc1/C=C1\c2ccccc2-c2ccc([N+](=O)[O-])cc21,-36.1% (active)
9,COc1ccc(C2CC(c3ccccc3)=Nc3ccccc3S2)cc1 (centres undefined),102% (inactive)
10,CCN(CC)CCOc1ccc(C(=C(C)c2ccc(OC)cc2)c2ccc(OCCN(CC)CC)cc2)cc1,-70.1% (active)
11,Nc1cccc(-c2nc3sccn3c2-c2ccnc(NCCCNS(=O)(=O)c3ccc(C(F)(F)F)cc3)n2)c1,0.59% (active)
12,Cn1c2ccccc2c2ccccc21,101% (inactive)
13,O=C(Nc1ccc(F)cc1)Nc1ccc(CCO)cc1,105% (inactive)
14,CC(=O)Nc1nc(C)c(C(=O)N/N=C/N2CCOCC2)s1,116% (inactive)
